Measurements as given in PubChem BioAssay (NCI).
The panel holds about 79,000 compounds, 15% with a hit somewhere; the sample as a whole holds those more often. Calls of active or inactive are those of the source. Rule as the data show it: active = growth inhibition above about 70%; inactive = the rest.

Columns and labels:
[1] = NCI Yeast Anticancer Drug Screen. Data for the rad50 strain (AID 155);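 also: 0% = growth of vehicle-only cultures of the same strain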; settings: S. cerevisiae rad50 strain growth inhibition, stronger effect = higher value
Method in brief: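 Yeast carrying a defined DNA repair defect were exposed to test compounds, and growth was compared with vehicle-treated controls to give percent inhibition.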

[2] = NCI Yeast Anticancer Drug Screen. Data for the mec2-1 strain (AID 157); settings: S. cerevisiae mec2-1 strain, stronger effect = higher value
Method in brief: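 mec2-1 yeast strain, carrying an alteration in DNA damage repair or cell cycle control, was exposed to compounds; growth inhibition was measured relative to vehicle-treated controls.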

[3] = NCI Yeast Anticancer Drug Screen. Data for the sgs1 mgt1 strain (AID 161);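 also: 0% = growth of cultures given vehicle only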; settings: S. cerevisiae sgs1 mgt1 strain, stronger effect = higher value
Method in brief: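 Percent growth inhibition was derived by comparing compound-exposed mutant yeast with vehicle-exposed cultures. The strain carries alterations in DNA damage repair.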

[4] = NCI Yeast Anticancer Drug Screen. Data for the cln2 rad14 strain (AID 165);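 also: 0% = growth equal to vehicle treated cultures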; settings: S. cerevisiae cln2 rad14 strain, stronger effect = higher value
Method in brief: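 Yeast carrying cln2 and rad14 alterations (cell cycle control and DNA damage repair) were exposed to compounds. Growth inhibition was measured against vehicle-treated controls.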

[5] = NCI Yeast Anticancer Drug Screen. Data for the bub3 strain (AID 167); settings: S. cerevisiae bub3 mutant strain, stronger effect = higher value
Method in brief: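 Compounds were applied to a genetically altered yeast strain carrying a cell-cycle control defect. Growth inhibition was scored against vehicle-treated controls.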

[6] = NCI Yeast Anticancer Drug Screen. Data for the mlh1 rad18 strain (AID 175); settings: S. cerevisiae mlh1 rad18 strain growth inhibition, stronger effect = higher value
Method in brief: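 Growth inhibition of the yeast strain was measured after compound exposure and expressed relative to vehicle-treated controls. The strain carries defined defects in DNA damage repair.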

[7] = at 5.0 µM (retest, dose inferred, filed as 0.5)
[8] = at 50.0 µM (retest, dose inferred, filed as 5.0)

Measured: growth inhibition

N#CCc1ccccc1-c1cccc2ccccc12
inactive: [1]; [7] 0% | [1]; [8] 36% | [1]; at 50.0 µM 35.6% | [2]; [7] 0% | [2]; [8] 44% | [2]; at 50.0 µM 29.4% | [3]; [7] -2% | [3]; [8] 17% | [3]; at 50.0 µM 54.8% | [4]; [7] 3% | [4]; [8] 24% | [4]; at 50.0 µM 41.2% | [5]; [7] 3% | [5]; [8] 34% | [5]; at 50.0 µM 40% | [6]; [7] 1% | [6]; [8] 41%
active: [6]; at 50.0 µM 71.5%

OC1(c2ccccc2)c2ccccc2Sc2ccccc21
active: [1]; [8] 99% | [1]; at 50.0 µM 99% | [2]; [8] 99% | [2]; at 50.0 µM 99.2% | [3]; [8] 97% | [3]; at 50.0 µM 99.2% | [4]; [8] 99% | [4]; at 50.0 µM 99% | [5]; [8] 98% | [5]; at 50.0 µM 99.3% | [6]; [8] 97% | [6]; at 50.0 µM 99.1%
inactive: [1]; [7] 1% | [2]; [7] 6% | [3]; [7] 3% | [4]; [7] 8% | [5]; [7] -16% | [6]; [7] 7%

C[C@@H]1CC=C[C@@H](NC(=O)OCc2ccccc2)[C@H]1C=O
inactive: [1]; [7] -4% | [1]; [8] 30% | [1]; at 50.0 µM 13.6% | [2]; [7] -5% | [2]; [8] -2% | [2]; at 50.0 µM -7.1% | [3]; [7] -2% | [3]; [8] 15% | [3]; at 50.0 µM 69.3% | [4]; [7] -8% | [4]; [8] 12% | [4]; at 50.0 µM 15.7% | [5]; [7] -18% | [5]; [8] 47% | [5]; at 50.0 µM 5.3% | [6]; [7] -20% | [6]; [8] 40%
active: [6]; at 50.0 µM 80.2%

CCCCN(CCCC)CC(O)c1ccc(CCc2ccccc2)cc1 (configuration not stated)
active: [1]; [8] 91% | [1]; at 50.0 µM 99.2% | [2]; [8] 92% | [2]; at 50.0 µM 98.7% | [3]; [8] 99% | [3]; at 50.0 µM 99.5% | [4]; [8] 88% | [4]; at 50.0 µM 98.7% | [5]; [8] 92% | [5]; at 50.0 µM 76.2% | [6]; [8] 97% | [6]; at 50.0 µM 99.3%
inactive: [1]; [7] -6% | [2]; [7] 22% | [3]; [7] 13% | [4]; [7] -7% | [5]; [7] -4% | [6]; [7] 28%

Cc1c(Cl)ccc(O)c1[N+](=O)[O-]
active: [1]; [8] 87% | [1]; at 50.0 µM 91.6% | [2]; [8] 86% | [2]; at 50.0 µM 91.7% | [3]; [8] 82% | [3]; at 50.0 µM 96.1% | [4]; [8] 75% | [4]; at 50.0 µM 84.8% | [5]; [8] 93% | [5]; at 50.0 µM 88.8% | [6]; [8] 97% | [6]; at 50.0 µM 94%
inactive: [1]; [7] 2% | [2]; [7] 2% | [3]; [7] 3% | [4]; [7] 2% | [5]; [7] 5% | [6]; [7] -1%

COc1ccccc1C(c1cc2c(cc1O)OCO2)N1CCOCC1 (configuration not stated)
active: [1]; [8] 97% | [1]; at 50.0 µM 99% | [2]; [8] 98% | [2]; at 50.0 µM 98.6% | [3]; [8] 98% | [3]; at 50.0 µM 85.3% | [4]; at 50.0 µM 77.4% | [5]; [8] 99% | [6]; [8] 98%
inactive: [1]; [7] -15% | [2]; [7] -20% | [3]; [7] -8% | [4]; [7] -12% | [4]; [8] 51% | [5]; [7] 15% | [5]; at 50.0 µM 31.9% | [6]; [7] 6% | [6]; at 50.0 µM 42.4%

CC(=O)Nc1ccc(C(=O)C(C)Br)cc1 (configuration not stated)
inactive: [1]; [7] 38% | [1]; at 50.0 µM 62.8% | [2]; [7] 28% | [3]; [7] 43% | [4]; [7] 24% | [4]; at 50.0 µM 23.6% | [5]; [7] 30% | [5]; at 50.0 µM 66.1% | [6]; [7] 40% | [6]; at 50.0 µM -30.8%
active: [1]; [8] 99% | [2]; [8] 99% | [2]; at 50.0 µM 81.8% | [3]; [8] 99% | [3]; at 50.0 µM 80.5% | [4]; [8] 98% | [5]; [8] 99% | [6]; [8] 99%

CCOC(=O)N1c2ccc3ccccc3c2C=CC1C#N (configuration not stated)
active: [1]; at 50.0 µM 96.5% | [2]; at 50.0 µM 97.3% | [3]; at 50.0 µM 96.6% | [4]; at 50.0 µM 95.5% | [5]; at 50.0 µM 86.3% | [6]; at 50.0 µM 94.7%
inactive: [1]; [7] 0% | [1]; [8] 6% | [2]; [7] -12% | [2]; [8] -5% | [3]; [7] -1% | [3]; [8] 14% | [4]; [7] -11% | [4]; [8] 7% | [5]; [7] -18% | [5]; [8] -20% | [6]; [7] -2% | [6]; [8] -6%

CCCCc1c2c(nc3c1CCCC3O)/C(=C/c1ccccc1)CCC2 (configuration not stated)
active: [5]; [8] 89% | [5]; at 50.0 µM 83.7% | [6]; [8] 71% | [6]; at 50.0 µM 80.3%
inactive: [1]; [7] 0% | [1]; [8] 42% | [1]; at 50.0 µM 50.8% | [2]; [7] 0% | [2]; [8] 47% | [2]; at 50.0 µM 53.9% | [3]; [7] -2% | [3]; [8] 67% | [3]; at 50.0 µM 49.9% | [4]; [7] -3% | [4]; [8] 30% | [4]; at 50.0 µM 59.9% | [5]; [7] 3% | [6]; [7] 1%
